Measurements as given in PubChem BioAssay AID720697 (Broad Institute, 2013).
Potency and affinity values are given separately. Inconclusive results are not listed. Values without a mark were called inactive.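 The calls were made as follows: active = signal loss with fitted half-maximal concentration at or below twice the top valid tested dose in every test run; inconclusive = runs disagree, flat 30 to 70% signal loss, or poor fit; inactive = all runs flat, opposite direction, or potency beyond limit.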

Test: HEK293T cytotoxicity, dose response, cytotoxicity control for miR-122 modulator project, cell-based, inhibitor set, cherry-pick, set 2 (AID 720697);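 also: 0% = median of neutral control wells and -100% = MG132 positive control wells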
Details: HEK293T viability, CellTiter-Glo luminescence, 48 h; series mostly up to 26 µM; activity change, negative = cytotoxicity: at the top concentration

Compound | activity change, negative = cytotoxicity
COc1cccc(-c2ccc3c(c2)O[C@H](CN(C)C(=O)C2CCOCC2)[C@H](C)CN([C@@H](C)CO)S3(=O)=O)c1 | 53%
C=CCc1c(OC)ccc2ccc(=O)oc12 | -1.92% [at 6 µM]
N=c1n(CC(=O)c2ccc(Br)s2)c2ccccc2n1Cc1ccccc1 | -12.8%
COc1ccc(CCNC(=O)c2c(C)cc(=O)oc2C)cc1OC | -9.1%
CC(C)C(=O)Nc1ccc2c(c1)C(=O)N(C)[C@@H]1CC[C@@H](CC(=O)N[C@H](C)c3ccccc3)O[C@@H]1CO2 | 50.7% [at 23.5 µM]
Cc1nc(C)c(C(=O)Nc2ccc(Oc3ccccc3)cc2)o1 | 32.1%
COC(=O)C[C@H]1CC[C@@H]2[C@@H](COc3ccc(NC(=O)c4ccc(F)c(F)c4)cc3C(=O)N2C)O1 | 82%
NS(=O)(=O)c1ccc(Nc2nc(-c3cccnc3)cs2)cc1 | 34% [at 6 µM]
CCCNC(=O)N1C[C@@H]2[C@H](c3ccccc31)[C@H](CO)N2C(=O)C1CCOCC1 | 11.1%
CN1C(=O)c2cc(NC(=O)Cc3ccccc3)ccc2OC[C@H]2O[C@@H](CC(=O)NC3CCC3)CC[C@H]21 | 49.9%
CO[C@H]1CN(C)C(=O)c2cc(NC(=O)Nc3ccc(Cl)c(Cl)c3)ccc2OC[C@@H](C)NC[C@@H]1C | -6.02%
C/C=C/c1ccc([C@H]2[C@@H](CO)N(C(=O)COC)[C@H]2CNC(=O)CC)cc1 | -19.9%
CNC(=O)C[C@@H]1CC[C@@H]2[C@H](COc3ccc(NC(=O)c4cccc(OC)c4)cc3C(=O)N2C)O1 | 69.2%
COc1ccc2c(c1)C(C)=CC(C)(C)N2C(=O)CNCc1ccc2c(c1)OCO2 | 92.1%
C[C@@H]1CN([C@H](C)CO)S(=O)(=O)c2ccc(C3=CCCC3)cc2O[C@@H]1CN(C)C(=O)c1cnccn1 | 83.8%
CNC(=O)C[C@@H]1CC[C@H]2[C@@H](COc3ccc(NC(=O)c4ccc(C(F)(F)F)cc4)cc3C(=O)N2C)O1 | 95.8% [at 23.5 µM]
C/C=C/c1ccc([C@@H]2[C@@H](CO)N(C(C)=O)[C@@H]2CN(C)C(=O)c2ccccn2)cc1 | 203%
CNC(=O)C[C@H]1CC[C@@H]2[C@H](COc3ccc(NC(=O)NC(C)C)cc3C(=O)N2C)O1 | 99.1% [at 23.5 µM]
O=C(CN1CCOCC1)NC[C@@H]1N[C@@H](CO)[C@@H]1c1ccc(-c2ccccc2)cc1 | 97.3% [at 23.5 µM]
CC(=O)Oc1ccc2c(c1)C(=O)c1ccccc1CO2 | -73.2%

Compound | activity change, negative = cytotoxicity
Cc1nn(C)cc1NC(=O)C[C@H]1CC[C@@H]2[C@H](COc3ccc(NC(=O)Nc4cccc(Cl)c4)cc3C(=O)N2C)O1 | 92.5%
COCC(=O)N(C)C[C@H]1Oc2cc(-c3ccc(C#N)cc3)ccc2S(=O)(=O)N([C@H](C)CO)C[C@H]1C | 113%
CC(C)C(=O)Nc1ccc2c(c1)C(=O)N(C)[C@@H]1CC[C@H](CC(=O)NCc3cccc(F)c3)O[C@H]1CO2 | 56.6% [at 23.5 µM]
Cc1cc(C(=O)Nc2ccc3c(c2)C(=O)N(C)[C@H]2CC[C@H](CC(=O)N[C@H](C)c4ccccc4)O[C@H]2CO3)no1 | 37.3%
C[C@H]1CCCCO[C@H](CN(C)Cc2ccc3c(c2)OCO3)[C@@H](C)CN([C@@H](C)CO)C(=O)c2cc(NC(=O)Nc3cccc4ccccc34)ccc2O1 | 113%
COCC(=O)Nc1ccc2c(c1)C(=O)N(C)[C@@H]1CC[C@@H](CC(=O)NCc3ccc(OC)cc3)O[C@H]1CO2 | 71.4%
CN1CCN(C(=O)C[C@H]2CC[C@@H]3[C@H](COc4ccc(NC(=O)c5cccs5)cc4C(=O)N3C)O2)CC1 | 39.4%
CC(C)NC(=O)Nc1ccc2c(c1)C(=O)N(C)[C@@H]1CC[C@@H](CC(=O)NCC(F)(F)F)O[C@@H]1CO2 | 38.3%
C[C@H](NC(=O)C[C@H]1CC[C@@H]2[C@@H](COc3ccc(NS(=O)(=O)c4ccc(Cl)cc4)cc3C(=O)N2C)O1)c1ccccc1 | 77.1%
CCCNC(=O)C[C@@H]1CC[C@H]2[C@H](COc3ccc(NC(=O)c4ccc(C(F)(F)F)cc4)cc3C(=O)N2C)O1 | -8.4% [at 23.5 µM]
CN(C[C@H]1[C@H](c2ccccc2)[C@@H](CO)N1CC1CC1)C(=O)c1cccc(F)c1 | 87.6% [at 23.5 µM]
CN(C)CCNc1ncnc2c1sc1nc(-c3ccccc3)c3c(c12)CCCC3 | -127%
CCC(=O)N1C[C@H]2[C@@H](c3ccccc31)[C@H](CO)N2Cc1cc(F)ccc1F | 39.1%
CN1[C@@H](CO)[C@@H]2c3ccccc3N(C(=O)Nc3cc(F)ccc3F)C[C@@H]21 | 61%
CCN(C[C@H]1N[C@@H](CO)[C@@H]1c1ccc(C2=CCCC2)cc1)C(=O)c1cccnc1 | -38.7%
CC(C)Oc1ccc(C(CCN)C2CCCCC2)cc1 (centres undefined) | -62.4%
CCC(=O)N1[C@H](CO)[C@@H](c2ccccc2)[C@H]1CN(C(C)C)S(C)(=O)=O | 192%
COC(=O)C[C@H]1CC[C@@H]2[C@H](COc3ccc(NC(=O)c4cccs4)cc3C(=O)N2C)O1 | 118%
CCNC(=O)C[C@H]1CC[C@H]2[C@@H](COc3ccc(NS(C)(=O)=O)cc3C(=O)N2C)O1 | 92.5%
